Sfp PPTase inh = qHTS Assay for Inhibitors of Bacillus subtilis Sfp phosphopantetheinyl transferase (PPTase). Biochemical Sfp PPTase activity, qHTS. Potency, µM, hits mostly inhibitors. 3.5% of 310,000 active. AID 1490, 2009;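 also: the enzyme is Sfp with the accession as filed and its product quenches rhodamine fluorescence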
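After 15 min at room temperature with compound, 15 nM Sfp received 5 uM rhodamine-CoA plus 12.5 uM BHQ-2-ybbR (50 mM Hepes pH 7.6, 10 mM MgCl2). Rate came from the fluorescence difference over 30 min, ex 525/em 598 nm.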
G9a inh = qHTS Assay for Inhibitors of Histone Lysine Methyltransferase G9a. Histone-lysine N-methyltransferase EHMT2 (Homo sapiens), Q96KQ7. G9a H3K9 monomethylation, AlphaScreen, 2 h. Potency, µM (highest dose often 102 µM), actives largely listed as inhibitors. 8.8% of 350,000 active. AID 504332, 2011; also: nearly all actives have a fitted effect of over 75% in size
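AlphaScreen read-out: biotin-H3K9 peptide (500 nM) methylation by 20 nM enzyme with 20 uM SAM, 2 h at room temperature after 15 min compound preincubation; anti-monomethyl H3K9 antibody plus donor/acceptor beads, 10 min dark.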
Glioma ERSR ind = qHTS for Inducers of the Endoplasmic Reticulum Stress Response (ERSR) in Human Glioma: qHTS; U87-MG GRP78 promoter luciferase reporter, 16 h; Potency, µM, most hits filed as activators; 0.02% of 420,000 active; also: series mostly up to about 76 µM; nearly all actives have a fitted effect of over 35% in size
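Stably transfected U87-MG glioma cells carrying a GRP78-based luciferase sensor; 16 h compound incubation. Luminescence end-point read 10 min after Bright-Glo addition at room temperature.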
VDR inhibitor = Inhibitors of the vitamin D receptor (VDR): qHTS; Vitamin D3 receptor (Homo sapiens), P11473; VDR-SRC2-3 peptide fluorescence polarization, 2 h; Potency, µM, usual class: inhibitors; 0.93% of 400,000 active
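Fluorescence polarization assay of small-molecule disruption of VDR binding to coregulator peptide SRC2-3. Compounds and controls pin-transferred, then read after 2 h incubation at ambient room temperature.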
ALOX12 inh = Primary qHTS assay for inhibitors of human arachidonate 12S-lipoxygenase (ALOX12): Round 2; 1.1% of 580,000 active; Potency, µM (titrated, usually from 108 µM), usual class: inhibitors; purified 12hLO, xylenol orange hydroperoxide absorbance; Polyunsaturated fatty acid lipoxygenase ALOX12 (Homo sapiens), P18054
Target sequence (P18054 whole entry, looked up): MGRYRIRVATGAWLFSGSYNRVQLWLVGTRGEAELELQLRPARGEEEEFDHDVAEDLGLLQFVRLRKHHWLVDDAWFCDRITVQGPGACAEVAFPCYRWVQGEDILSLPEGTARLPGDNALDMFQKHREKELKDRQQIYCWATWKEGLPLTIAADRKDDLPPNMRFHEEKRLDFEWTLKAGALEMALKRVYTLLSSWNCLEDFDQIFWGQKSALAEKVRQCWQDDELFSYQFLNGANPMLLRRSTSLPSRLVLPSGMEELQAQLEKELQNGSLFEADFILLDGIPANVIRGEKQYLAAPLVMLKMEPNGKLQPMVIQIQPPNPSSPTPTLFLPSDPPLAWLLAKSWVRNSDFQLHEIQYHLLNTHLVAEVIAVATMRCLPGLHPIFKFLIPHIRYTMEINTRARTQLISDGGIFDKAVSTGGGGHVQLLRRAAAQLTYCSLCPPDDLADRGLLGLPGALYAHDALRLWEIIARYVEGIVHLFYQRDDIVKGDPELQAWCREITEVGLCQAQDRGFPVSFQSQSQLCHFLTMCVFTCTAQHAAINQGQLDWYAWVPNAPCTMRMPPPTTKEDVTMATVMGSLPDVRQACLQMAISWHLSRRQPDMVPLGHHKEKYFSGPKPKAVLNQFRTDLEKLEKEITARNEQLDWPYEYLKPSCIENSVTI
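Purified human 12hLO at 150 nM in 25 mM Hepes, 0.01% Triton X-100, pH 7.0, preincubated 15 min at room temperature with compound. Reaction started with 40 uM arachidonic acid, 30 min at room temperature. Hydroperoxide measured by Fe-xylenol orange, 573/405 nm absorbance ratio.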
A number is an active result; - = inactive; ? = inconclusive; . = not tested or not shown; ! = repeats disagree; [ ] = remark or other dose. The entries come from a sample that favours hits as a whole. Calls follow the shape of the dose curve; as a rule, active = well fitted curve in the direction sought with a large enough effect; inconclusive = small, poorly fitted or top-dose-only effect, or another doubt; inactive = no such curve, though single readings can be large; an effect the other way counts as inactive or inconclusive.

SMILES	Sfp PPTase inh	G9a inh	Glioma ERSR ind	VDR inhibitor	ALOX12 inh
Cc1noc(C)c1C(=O)Nc1sc2c(c1C(N)=O)CCC2	-	-	-	-	?
CCOc1cc(N2CCOCC2)c(OCC)cc1NC(=O)COc1cccc(CC)c1	.	?	-	-	-
Cc1cccc(NC(=O)c2sc3nc(-c4ccc(F)cc4)cn3c2C)n1	50µM	-	-	-	-
CCOC(=O)c1[nH]c2ccccc2c1NC(=S)Nc1cccc(C)c1	-	40µM	-	-	?
Cc1cc(C)c(C)c(S(=O)(=O)Nc2ccc(N)c([N+](=O)[O-])c2)c1C	.	.	.	.	-
CS(=O)(=O)C1=NSC2=NC(=O)/C(=C\c3ccc(OC(=O)c4ccco4)cc3)C(=N)N21	-	?	.	.	.
O=C1COc2ccc(C(=O)COC(=O)c3nn(-c4ccccc4)c(=O)c4ccccc34)cc2N1	.	.	.	.	-
CCOC(=O)c1cc(S(=O)(=O)NCc2ccccc2)[nH]n1	.	3.5µM	-	-	?
Cc1ccc(NC(=S)N(CCCN2CCOCC2)Cc2ccco2)cc1Cl	-	-	-	-	-
O=[N+]([O-])c1cc(-c2cnc3ccccc3n2)ccc1Oc1ccc(Cl)cc1	-	14µM	-	-	-
C=CCNc1nc(C(=O)OCC(=O)Nc2ccc(S(N)(=O)=O)cc2)cs1	.	-	-	-	-
Cc1cc(Cl)ccc1OC(=O)c1cc2ccccc2oc1=O	.	.	.	.	-
COC1CCN(Cc2ccc(C)cc2)CC1	.	.	.	.	-
N#Cc1ccc(C(=O)NN2C(=O)NC3(CCCCC3)C2=O)cc1	.	56µM	-	-	-
CNc1ccc(S(=O)(=O)NCC(=O)NCCCc2ccccc2)cc1[N+](=O)[O-]	-	40µM	-	?	.
O=C(COC(=O)c1ccccc1NCCO)NCc1cccs1	.	44.7µM	-	-	?
c1ccc(OCC2CCNCC2)nc1	-	79µM	-	-	-
CN(C)CCCCOc1ccc(Br)cc1Cl	-	28µM	-	-	-
O=C(CC1=C2CCCCC2N(Cc2ccc(F)cc2)C1=O)NCCc1c[nH]c2ccccc12 (stereo not drawn)	.	.	.	.	-
O=C(NNc1nc2cc3c(cc2s1)OCO3)c1ccccc1	?	28µM	-	-	?
COc1ccc(N=C2C(=O)N3c4c(cccc42)C(C)=CC3(C)C)cc1	-	10µM	-	50.1µM	-
CC12CC3CC(C)(C1)CC(C(=O)N1CCCC1)(C3)C2	-	-	-	-	-
CCOC(=O)c1cc(CC)sc1N1C(=O)CC(Sc2ccccc2C(=O)O)C1=O (stereo not drawn)	3.5µM	1.8µM	-	-	?
CCN(CCCNC(=O)CCCn1c(=O)[nH]c2ccccc2c1=O)c1cccc(C)c1	-	13µM	-	-	-
CCCN(CCC)C(=O)Cc1coc2ccc3ccccc3c12	-	50.1µM	-	-	-
SMILES	Sfp PPTase inh	G9a inh	Glioma ERSR ind	VDR inhibitor	ALOX12 inh
CNc1ncnc2sc(-c3ccccc3)cc12	-	-	-	-	-
Cc1cccc(/C=C(/C#N)c2nc3ccccc3[nH]2)c1	.	.	.	.	-
Cc1cc(C)c2c(=O)[nH]c(SCC(=O)c3ccc(C)c(C)c3)nc2n1	56µM	50µM	-	-	?
Cc1[nH]c2ccccc2c1C(c1ccccn1)N1CCC(C)CC1 (stereo not drawn)	-	?	-	-	-
COc1ccc(Nc2oc(-c3ccco3)nc2S(=O)(=O)c2ccc(F)cc2)cc1	-	44.7µM	-	-	?
COc1ccc(OCC2(C)COc3ccc(C(=O)Nc4ccc(OC)nc4)cc3N2)cc1 (stereo not drawn)	.	.	.	.	-
CCOC(=O)c1ccc(-c2ccc(CO)o2)cc1	-	44.7µM	-	-	-
COc1ccccc1CN(C)CC(=O)N(C)c1c(N)n(Cc2ccccc2)c(=O)[nH]c1=O	.	.	.	.	-
Cc1ccc(C)c(Nc2nc(N)c3ccccc3n2)c1	-	50.1µM	-	-	?
O=C(CN1CCN(c2ccccc2F)CC1)c1ccc(O)c(O)c1	?	32µM	-	-	?
Cc1cc(CN(C)C(=O)c2ccc(OC3CCN(Cc4ccccn4)CC3)cc2)on1	-	50µM	-	-	-
COc1cccc(OCCNCc2ccccc2)c1	-	7.9µM	-	?	?
CC1CCCCN1CCN(C)c1nc(-c2ccncc2)nc2c1cnn2C (stereo not drawn)	.	.	.	.	-
Cc1cc(NC(=O)C(C)(C)Oc2nn(CC3CC3)c3ccc(CN4CCCC4)cc23)n(C)n1	.	.	.	.	-
COc1ccc(S(=O)(=O)Nc2cccc(-c3ccc4nncn4n3)c2)c(OC)c1	.	11µM	-	?	?
COc1cc(/C=C/c2nc3ccccc3s2)cc(OC)c1O	-	50.1µM	-	-	?
CC(C)C(=O)Nc1cccc(NC(=S)NC(=O)c2ccc3c(c2)OCO3)c1	-	-	-	-	3.5µM
Cc1oc(-c2cccs2)nc1CC(=O)N1CCOCC1	.	.	.	.	-
COc1ccc(C=O)cc1Cn1ccnc1	-	-	-	-	-
Cc1ccc(CNC(=O)C(=O)Nc2nccs2)cc1	-	18µM	-	-	-
O=C(O)[C@@H]1C[C@@H](C(=O)O)N1	?	23.8µM!	-	-	?
C=CCn1c(SCC(=O)N2CCc3ccccc3C2)nnc1-c1ccncc1	-	-	-	-	-
CCc1cc2ccc(C)cc2nc1SCC(=O)N1CCN(C(=O)c2ccco2)CC1	?	?	-	79µM	-
COc1ccc(-c2cc(C(=O)N3CCN(c4ncccn4)CC3)c3ccccc3n2)cc1	.	-[12.7 µM]	-	-	-
O=C(CSc1ncnc2ccccc12)Nc1ccc(F)cc1	.	.	.	.	-
SMILES	Sfp PPTase inh	G9a inh	Glioma ERSR ind	VDR inhibitor	ALOX12 inh
Cc1cccc(C2CCCN2C(=O)c2cc(C(C)C)on2)c1 (stereo not drawn)	.	.	.	.	-
Cc1ccc(C(=O)NCc2ccco2)cc1S(=O)(=O)N1CCCCC1	-	?	-	-	?
Cc1c(CCCC(=O)O)sc(N)c1C(=O)c1cccc(C(F)(F)F)c1	.	.	-	89µM	?
CC(C)CCNC(=O)C12CN(Cc3ccccc3)CC1C(c1ccc([N+](=O)[O-])cc1)=NO2 (stereo not drawn)	14.1µM	?	-	-	?
Cc1ccc(C(=O)Nc2ccccc2C(=O)O)cc1S(=O)(=O)NC1CCCCC1	-	71µM	-	-	-
Brc1ccc(CSc2nnc(-c3ccccn3)n2Cc2ccco2)cc1	-	50µM	-	-	-
O=C(O)C/C(=C/c1cccc(O)c1)c1nc2ccccc2o1	.	.	.	.	-
Cc1cccn2c(=O)c(/C=C(\C#N)C(=O)NC3CCS(=O)(=O)C3)c(Oc3ccccc3Cl)nc12 (stereo not drawn)	-	?	?	18µM	?
CCOC(=O)c1c(NC(=O)COc2ccc(OC)cc2)sc(C(=O)N(CC)CC)c1C	.	-	.	-	-
N#CC1=C(N)Oc2cc(O)c(Cl)cc2C1c1cccnc1 (stereo not drawn)	-	31.6µM	-	-	-
CCCCCCC1CCC(=O)O1 (stereo not drawn)	.	.	.	.	-
O=C(N[C@@H](C(=O)NCc1cccnc1)c1ccccc1)C(c1ccccc1)c1ccccc1	.	.	.	.	-
